PubChem BioAssay (NCATS)
Records with an inconclusive call do not appear. The source made the active and inactive calls. Calls follow the shape of the dose curve; as a rule, active = well fitted curve in the direction sought with a large enough effect; inconclusive = small, poorly fitted or top-dose-only effect, or another doubt; inactive = no such curve, though single readings can be large; an effect the other way counts as inactive or inconclusive.

Columns and labels:
[1] = Quantitative High-Throughput drug screen in 47 multiple myeloma cell lines against the NCATS MIPE library collection: Delta47_JCRB cell viability assay (AID 1918925; also: nearly all actives have a fitted effect of over 45% in size)
How it was run: (§1)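 CellTiter-Glo luminescence (ATP) after 48 h compound exposure, 37C/5% CO2; 500 cells/well; MIPE 4.0 approved/investigational drugs pinned in; DMSO = 100%, media only = 0% viability.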

[2] = Quantitative High-Throughput drug screen in 47 multiple myeloma cell lines against the NCATS MIPE library collection: EJM_DSMZ cell viability assay (AID 1918926; also: nearly all actives have a fitted effect of over 30% in size)
How it was run: as §1

[3] = Quantitative High-Throughput drug screen in 47 multiple myeloma cell lines against the NCATS MIPE library collection: AMO1_DSMZ cell viability assay (AID 1918927; also: nearly all actives have a fitted effect of over 30% in size)
How it was run: as §1

[4] = Quantitative High-Throughput drug screen in 47 multiple myeloma cell lines against the NCATS MIPE library collection: ARP1_JJKsccF8 cell viability assay (AID 1918928; also: nearly all actives have a fitted effect of over 40% in size)
How it was run: (§2)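 Each line was plated at 500 cells/well and treated 48 h with library drugs. Viability came from CellTiter-Glo luminescence relative to DMSO and cell-free medium controls.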

[5] = Quantitative High-Throughput drug screen in 47 multiple myeloma cell lines against the NCATS MIPE library collection: ARD_JJKsccE7 cell viability assay (AID 1918929)
How it was run: as §1

[6] = Quantitative High-Throughput drug screen in 47 multiple myeloma cell lines against the NCATS MIPE library collection: Karpas620_DSMZ cell viability assay (AID 1918959); also: nearly all actives have a fitted effect of over 30% in size
How it was run: (§3)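 Relative luminescence from CellTiter-Glo served as the viability signal, referenced to DMSO-treated (100%) and cell-free medium (0%) controls. Treatment lasted 48 hours at 37C with 500 cells per well.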

[7] = Quantitative High-Throughput drug screen in 47 multiple myeloma cell lines against the NCATS MIPE library collection: KMM1_JCRB cell viability assay (AID 1918960); also: nearly all actives have a fitted effect of over 30% in size
How it was run: as §2

[8] = Quantitative High-Throughput drug screen in 47 multiple myeloma cell lines against the NCATS MIPE library collection: Karpas417_ECACC cell viability assay (AID 1918961); details: Karpas417 myeloma viability, CellTiter-Glo ATP luminescence, 48 h; viability (% of DMSO): at 45.8 µM (top of the series)
How it was run: as §3

[9] = Quantitative High-Throughput drug screen in 47 multiple myeloma cell lines against the NCATS MIPE library collection: KHM11_PLB cell viability assay (AID 1918962); also: nearly all actives have a fitted effect of over 35% in size
How it was run: as §3

[10] = Quantitative High-Throughput drug screen in 47 multiple myeloma cell lines against the NCATS MIPE library collection: JIM3_ECACC cell viability assay (AID 1918963; also: nearly all actives have a fitted effect of over 35% in size)
How it was run: as §3

[11] = Quantitative High-Throughput drug screen in 47 multiple myeloma cell lines against the NCATS MIPE library collection: INA6_PLB cell viability assay (AID 1918965; also: nearly all actives have a fitted effect of over 55% in size)
How it was run: as §3

[12] = Quantitative High-Throughput drug screen in 47 multiple myeloma cell lines against the NCATS MIPE library collection: JJN3_DSMZ cell viability assay (AID 1918966; also: nearly all actives have a fitted effect of over 50% in size)
How it was run: as §1

[13] = Quantitative High-Throughput drug screen in 47 multiple myeloma cell lines against the NCATS MIPE library collection: Karpas25_ECACC cell viability assay (AID 1918968; also: nearly all actives have a fitted effect of over 35% in size)
How it was run: as §1

[14] = Quantitative High-Throughput drug screen in 47 multiple myeloma cell lines against the NCATS MIPE library collection: KMS12BM_JCRB cell viability assay (AID 1918971); also: nearly all actives have a fitted effect of over 35% in size
How it was run: as §3

[15] = Quantitative High-Throughput drug screen in 47 multiple myeloma cell lines against the NCATS MIPE library collection: KMS12PE_JCRB cell viability assay (AID 1918972); also: nearly all actives have a fitted effect of over 30% in size
How it was run: as §3

[16] = Quantitative High-Throughput drug screen in 47 multiple myeloma cell lines against the NCATS MIPE library collection: H1112_PLB cell viability assay (AID 1918967; also: nearly all actives have a fitted effect of over 30% in size)
How it was run: as §1

[17] = Quantitative High-Throughput drug screen in 47 multiple myeloma cell lines against the NCATS MIPE library collection: KMS27_JCRB cell viability assay (AID 1918970); also: nearly all actives have a fitted effect of over 30% in size
How it was run: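 CellTiter-Glo luminescence after 48 h drug exposure at 37 °C; 500 cells/well, 1536-well format, pin-tool compound addition; DMSO = 100%, media-only = 0% viability.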

[18] = Quantitative High-Throughput drug screen in 47 multiple myeloma cell lines against the NCATS MIPE library collection: KMS20_JCRB cell viability assay (AID 1918973); also: nearly all actives have a fitted effect of over 45% in size
How it was run: as §1

[19] = Quantitative High-Throughput drug screen in 47 multiple myeloma cell lines against the NCATS MIPE library collection: KMS21BM_JCRB cell viability assay (AID 1918974); details: ATP luminescence, 48 h; viability: at 45.8 µM (top of the series) unless noted
How it was run: as §1

[20] = Quantitative High-Throughput drug screen in 47 multiple myeloma cell lines against the NCATS MIPE library collection: JIM1_ECACC cell viability assay (AID 1918964)
How it was run: as §1

Measured: Potency
Potency is read from the fitted curve at half-maximal effect.

Cn1c2ccccc2c2c3c(c4c5ccccc5n(CCC#N)c4c21)CNC3=O
active: [1] 1.48 µM | [2] 2.96 µM | [3] 0.935 µM | [4] 7.43 µM | [5] 2.35 µM | [6] 2.35 µM | [7] 0.935 µM | [8] 0.148 µM | [9] 0.833 µM | [10] 6.62 µM | [11] 0.0833 µM | [12] 3.32 µM | [13] 1.87 µM | [14] 16.6 µM | [15] 2.35 µM

CC(C)CC(=O)Nc1n[nH]c2c1CN(C(=O)C1CCN(C)CC1)C2(C)C
active: [1] 0.166 µM | [2] 1.66 µM | [3] 1.66 µM | [4] 1.05 µM | [5] 1.32 µM | [6] 2.64 µM | [7] 1.18 µM | [8] 0.526 µM | [9] 1.18 µM | [10] 0.833 µM | [11] 0.296 µM | [12] 2.09 µM | [16] 3.32 µM | [17] 1.18 µM | [14] 1.66 µM | [15] 2.35 µM | [18] 1.05 µM | [19] 0.0296 µM

CN1CCN(c2ccc3nc(-c4c(N)c5c(F)cccc5[nH]c4=O)[nH]c3c2)CC1
active: [1] 2.35 µM | [2] 18.7 µM | [3] 11.8 µM | [4] 20.9 µM | [5] 14.8 µM | [6] 8.33 µM | [7] 16.6 µM | [8] 8.33 µM | [9] 2.09 µM | [11] 1.32 µM | [16] 7.43 µM | [17] 7.43 µM | [14] 16.6 µM | [15] 5.9 µM | [18] 1.32 µM | [19] 4.69 µM

Nc1ccccc1NC(=O)c1ccc(CNC(=O)OCc2cccnc2)cc1
active: [1] 0.372 µM | [2] 3.72 µM | [3] 0.833 µM | [4] 1.32 µM | [5] 0.935 µM | [6] 2.64 µM | [7] 0.418 µM | [8] 0.469 µM | [9] 4.18 µM | [20] 1.48 µM | [11] 0.418 µM | [16] 2.35 µM | [13] 0.833 µM | [17] 0.526 µM | [14] 1.32 µM | [15] 0.743 µM | [18] 0.526 µM | [19] 0.469 µM

CC(C)[C@H](C(=O)Nc1ccc(C(=O)NO)cc1)c1ccccc1
active: [1] 0.372 µM | [2] 1.87 µM | [3] 0.469 µM | [4] 0.132 µM | [5] 0.418 µM | [6] 1.05 µM | [7] 0.662 µM | [8] 0.469 µM | [9] 1.32 µM | [20] 0.332 µM | [11] 0.235 µM | [12] 0.662 µM | [17] 2.09 µM | [14] 0.526 µM | [15] 0.526 µM | [18] 0.833 µM | [19] 0.105 µM

CCN(CC)CCCCNc1ncc2cc(-c3cc(OC)cc(OC)c3)c(NC(=O)NC(C)(C)C)nc2n1
active: [1] 9.35 µM | [2] 23.5 µM | [3] 26.4 µM | [4] 23.5 µM | [5] 23.5 µM | [6] 26.4 µM | [7] 18.7 µM | [9] 9.35 µM | [10] 23.5 µM | [11] 16.6 µM | [12] 20.9 µM | [16] 23.5 µM | [13] 10.5 µM | [17] 16.6 µM | [14] 18.7 µM | [15] 16.6 µM | [18] 7.43 µM

COc1cc2c(cc1-c1c(C)noc1C)ncc1[nH]c(=O)n([C@H](C)c3ccccn3)c12
active: [1] 0.418 µM | [2] 10.5 µM | [3] 0.332 µM | [4] 0.332 µM | [5] 0.296 µM | [6] 5.9 µM | [7] 5.9 µM | [8] 0.148 µM | [9] 2.96 µM | [10] 18.7 µM | [20] 5.9 µM | [11] 0.264 µM | [16] 20.9 µM | [13] 4.69 µM | [17] 3.72 µM | [14] 0.833 µM | [15] 0.833 µM | [18] 8.33 µM | [19] 0.743 µM

Cc1cc(Nc2ncnc3ccc(-c4ccc(CNCCS(C)(=O)=O)o4)cc23)ccc1Oc1ccn2ncnc2c1
active: [1] 1.66 µM | [2] 20.9 µM | [3] 0.935 µM | [4] 11.8 µM | [5] 2.35 µM | [6] 5.26 µM | [7] 1.18 µM | [9] 6.62 µM | [10] 9.35 µM | [20] 5.26 µM | [11] 1.87 µM | [12] 18.7 µM | [13] 0.332 µM | [17] 2.64 µM | [14] 18.7 µM | [15] 5.26 µM | [18] 2.09 µM

Nc1nc(Nc2ccc(S(N)(=O)=O)cc2)nn1C(=O)c1c(F)cccc1F
active: [1] 2.64 µM | [2] 6.62 µM | [3] 2.09 µM | [4] 9.35 µM | [5] 5.26 µM | [6] 5.9 µM | [7] 4.18 µM | [8] 3.32 µM | [9] 2.96 µM | [10] 7.43 µM | [11] 1.48 µM | [12] 5.26 µM | [16] 8.33 µM | [13] 6.62 µM | [17] 4.18 µM | [14] 5.9 µM | [15] 6.62 µM | [18] 4.18 µM
